# Rows were chosen to be rich in hits. Some 0.44% of all compounds tested hit in one or more screens of this group.
# RmlCD inh mix: mixture blocks RmlC and RmlD coupled enzyme activity | RmlC/RmlD coupled enzyme inhibition, 384-well mixture HTS | inhibition, % at 5.5 µM | hit rate 0.39% among 110,000; in the data active = inhibition above about 30%, passing the limit was not always enough; inconclusive = no clear call, values can overlap the other calls
# YopH inh: YopH (Yersinia) phosphatase inhibition; inhibition, % (concentration not given with the values); hit rate 0.16% among 140,000; fluorescence Ex485/Em525; in the data active = inhibition above about 50%
# RmlCD fluor art: counter-screen for RmlC/RmlD inhibitors: fluorescence artifact | shares compounds with RmlCD inh mix | RmlC/RmlD assay fluorescence artifact counter-screen | calls only | hit rate 96% among 360 | AID 1696; call rule not given here;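 also: compound alone with no enzyme and no substrates present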
# Active calls of the source: *; i = inactive; ? = inconclusive; nt = not tested or not shown; + = active, no number.
SMILES,RmlCD inh mix,YopH inh,RmlCD fluor art
CCOC(=O)C1=C(C)N(CCCC(=O)O)C(=O)NC1c1ccc2ccccc2c1 (stereo not given),0,nt,nt
Cc1nc2c(c(=O)n1CCC1=CCCCC1)c1nc3ccccc3nc1n2/N=C/c1ccccc1,-5,-11,+
CCOC(=O)c1cc2c(=O)n3cccc(C)c3nc2n(CC2CCCO2)c1=NC(C)=O (stereo not given),nt,0,nt
O=C(NCC(=O)N(Cc1ccccc1)C(C(=O)NC1CCCC1)c1ccncc1)c1ccco1 (stereo not given),-8,-13,nt
C=CCn1c(=O)c(C#N)cc2c(=O)n3ccccc3nc21,58*,-47,+
N#CC1(C#N)COC23CCCCC2C1(C#N)C(=N)O3 (stereo not given),107*,18,+
COc1ccc(NS(=O)(=O)c2cccc(-c3nnc(-c4ccccc4)o3)c2)cc1,8,-31,nt
CN(C(=O)COc1ccc(C(C)(C)C)cc1)C1CCS(=O)(=O)C1 (stereo not given),5,54*,nt
CCOc1cc(CNc2ccc(N3CCCC3)cc2)cc(Cl)c1OC,nt,74*,nt
CCOC(=O)c1c(C(=O)OCC)c(C)n(CCc2ccc(OC)c(OC)c2)c1C,nt,-21,nt
CCN(CC)Cc1c(O)ccc2c(-c3ccccc3)cc(=O)oc12,-8,-32,nt
COc1ccc(OC)c(S(=O)(=O)Nc2cccc(F)c2)c1,-5,-31,nt
COCCCn1c(=O)/c(=C\c2ccc(OC(F)F)c(OC)c2)s/c1=C(/C#N)C(=O)NCCOC,nt,nt,i
COc1ccc(C2NC(=O)c3sc4nc(C)c(C(C)=O)c(-c5ccc(Cl)cc5)c4c3N2)cc1 (stereo not given),52*,-33,+
C/C(N)=C(/C#N)C(=O)COC(=O)CC12CC3CC(CC(C3)C1)C2,-13,-19,nt
Cc1oc2c(CN3CCCC3)c(O)ccc2c(=O)c1Oc1ccccc1Br,64*,-42,+
N#Cc1cn(Cc2ccccc2)c2ccccc12,-13,0,nt
C=CCOc1ccc(C2CC(C)=NN2c2ccccc2)cc1 (stereo not given),nt,-36,nt
COc1c(Cl)cc(-c2noc(C)c2C(=O)NCCc2ccc(C)cc2)cc1Cl,-2,-3,nt
O=C(Cc1ccccc1)NC(NCCc1ccccc1)C(Cl)(Cl)Cl (stereo not given),-11,3,nt
O=C(c1ccccc1)N1CN2CN(C(=O)c3ccccc3)CC([N+](=O)[O-])(C2)C1,nt,-21,nt
COCCCNC(=O)c1cc2c(=O)n3cccc(C)c3nc2n(C(C)C)c1=N,64*,-25,+
FC(F)(F)c1ccc(Oc2ccc3ccccc3c2Br)nc1,nt,-10,nt
COc1ccc(NC(=O)N2CCCC(C(=O)NC(C)C)C2)cc1 (stereo not given),-12,-30,nt
CCOC(=O)c1nn(-c2ccc(Cl)cc2)c2nc(CC)c(C#N)c(=O)n12,85*,-19,+
SMILES,RmlCD inh mix,YopH inh,RmlCD fluor art
COc1ccccc1Oc1c(C)oc2c(CN(C)C)c(O)ccc2c1=O,nt,2,nt
CC(c1ccccc1F)n1cc(C(=O)NCCc2ccco2)nn1 (stereo not given),-16,-32,nt
CCCCOCCCn1c(N)c(C(=O)OCCOC)c2nc3ccccc3nc21,57*,-4,+
CN(C(=O)c1cccc(C#N)c1)c1nnc(C2CCOC2)s1 (stereo not given),-7,-31,nt
COCCN(CCOC)C(=O)c1cc2c(=O)n3ccccc3nc2s1,115*,-39,+
CCOCCCn1c(=N)c(C(=O)NCc2ccc3c(c2)OCO3)cc2c(=O)n3ccccc3nc21,nt,-26,nt
Cc1ccc(-n2c(=O)c(C#N)cc3c(=O)n4cccc(C)c4nc32)cc1,i,-21,nt
CCC(Oc1nc2ccccc2nc1-c1ccccc1NC(C)=O)C(=O)c1ccccc1 (stereo not given),13,-34,nt
CC1=C(C#N)C(NC(=O)c2cccc(Cl)c2)(C(F)(F)F)C(=O)N1 (stereo not given),nt,15,nt
CCOc1ccc(CCNC(=O)C2CCCN(C(=O)N(C)C)C2)cc1OCC (stereo not given),4,-6,nt
CCN(CC)Cc1c(O)ccc2c(C)c(CC(=O)OC)c(=O)oc12,110*,-3,+
CCOC(=O)c1nc(N)c(=O)n(-c2ccc(C)cc2)n1,7,-28,nt
CCn1c(CNC(=O)c2cccs2)n[nH]c1=S,nt,-55,nt
C=CCn1c(SCC(=O)c2cc(C)n(C(C)COC)c2C)nc2sc(C)c(C)c2c1=O (stereo not given),14,-15,nt
Cc1nc(NC(=O)/C=C/c2ccccc2)sc1C(=O)Nc1ccccc1Cl,37*,-25,+
C=CCn1c(=N)c(C#N)cc2c(=O)n3ccccc3nc21,16,-7,nt
N#Cc1nc(-c2cccs2)oc1NCCCN1CCOCC1,67*,51*,+
CC(C)OC(=O)c1cc2ccccc2[nH]1,-10,-16,nt
COc1ccc2nc3oc(C(=O)N4CCN(c5cccc(Cl)c5)CC4)cc3cc2c1,5,-60,nt
Fc1ccc(Cn2ccc(-c3cnc(-c4ccccc4)s3)n2)cc1,-9,-19,nt
CCCNC(=O)C1(CC2CC(c3ccccc3)=NO2)CCN(C(=O)Cc2ccc(F)cc2)CC1 (stereo not given),-1,nt,nt
CCOC(=O)CNc1c(-c2ccc(F)cc2)nc2cnccn12,50*,-18,+
Cc1ccsc1/C=C1\SC(N2CC(C)OC(C)C2)=NC1=O (stereo not given),nt,-18,nt
Cc1c(Cc2ccccc2)c(=O)oc2cc(OC(=O)c3ccccc3)ccc12,-13,-40,nt
COC1=C(Nc2ccc(C)cc2)C(=O)c2ccccc2C1=O,nt,-2,nt
SMILES,RmlCD inh mix,YopH inh,RmlCD fluor art
COc1cc(-c2nc3ccccn3c2/N=C/c2ccccc2)ccc1O,67*,-39,+
CC(C)CNC(=S)NC(=O)c1ccc(F)cc1,nt,-22,nt
Cc1ccc(S(=O)(=O)Oc2ccc(/C=C3/N=C(c4ccccc4)OC3=O)cc2)cc1,nt,-2,nt
COCCCNC(=O)c1ccc2nc3ccccc3c(=O)n2c1,34*,-44,+
Cc1cc(OCCn2cc(/C(N)=N/O)c3ccccc32)ccc1Cl,-18,-16,nt
CCOC(=O)N1CCC(NC(=O)c2ccc3c(c2)N(Cc2ccc(C)cc2)CCS3)CC1,-46,-23,nt
Cc1c(O)ccc2c3c(c(=O)oc12)CCCC3,70,-30,nt
Cn1c(C(=O)NCc2ccccn2)cc2c(=O)n3ccccc3nc21,96*,-26,+
CCc1ccc(OCC(=O)N(C)C2CCS(=O)(=O)C2)cc1 (stereo not given),4,-26,nt
CCn1c(SCC(=O)Nc2ccc(NC(=O)c3ccco3)c(OC)c2)nc2ccccc2c1=O,95*,-23,nt
CCCCc1cc(=O)oc2c(CN(C)C)c(O)ccc12,72*,-30,+
COc1ccc2c(c1)c(CCNNC(=O)C(C)(C)C)c(C)n2C(=O)c1ccc(Cl)cc1,2,nt,nt
C/C(=N/OC(=O)c1ccc(F)cc1)c1ccc(C)cc1,-8,-17,nt
CN(C)c1c2ccccc2nc2c(F)c(F)c(F)c(F)c12,nt,nt,+
CN(C(=O)c1cccc(C#N)c1)c1nnc(-c2ccccn2)s1,36*,-29,+
COC(=O)c1cc(NC(=O)Nc2ccccc2OC)cc(C(=O)OC)c1,8,0,nt
CC(O)C(O)C(O)C(O)/C=N/NC(=O)c1ccccc1 (stereo not given),nt,-11,nt
O=C(NCCN1CCOCC1)c1ccc(F)cc1,-2,-3,nt
COc1ccc(-c2cc(C(F)(F)F)n3ncc(C(=O)NCC4CCCO4)c3n2)cc1 (stereo not given),36*,-23,+
COc1cc(NC(=O)c2ccco2)c(OC)cc1NC(=O)c1cc(OC)c(OC)c(OC)c1,2,-8,nt

# Screens deposited in PubChem BioAssay by several laboratories.
